Gal4-VP16 FLuc: Gal4-VP16 reporter inhibition counter-screen; Potency, µM (series often up to 53.6 µM), for the others: at the highest dose activity, negative = inhibition, usual class: inhibitors; Drosophila S2 Gal4-VP16 UAS-luciferase, luminescence, 20 h; hit rate 3.5% among 310,000;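 also: Gal4-VP16 expression switched on by copper sulfate through the metallothionein promoter; potency is read from the fitted curve at half-maximal effect; nearly all actives have a fitted effect of over 50% in size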
ELG1 DNA repair: blocks ELG1-dependent DNA repair in HEK293T cells; HEK293T ELG1-luciferase reporter, luminescence, 16 h; DNA damage induced by 5-fluorouridine; Potency, µM (series often up to 46.1 µM), inactives show top-dose activity change, negative = inhibition, actives largely listed as inhibitors; hit rate 2.3% among 330,000; AID 504467; also: potency is read from the fitted curve at half-maximal effect; nearly all actives have a fitted effect of over 55% in size
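Reporter activity after DNA damage by 5-fluorouridine is monitored. Compound-treated cells incubate 16 hr at 37 °C, then ONE-Glo is added for 30 min before luminescence reading.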
IL-1B inflam inh: inflammasome signaling inhibition, IL-1 beta readout. THP-1 LPS/ATP IL-1B secretion, AlphaLISA, 16 h; active compounds read low. activity change, % at 57.5 µM. hit rate 4.7% among 360,000. AID 743279; in the data active = activity change below about -50%; inconclusive = mostly about -30% to -49%
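THP-1 cells pretreated 1 hr with compounds (up to 57.5 uM final), then stimulated with LPS (250 ng/mL final) plus ATP (1.25 mM final); secreted IL-1B measured by AlphaLISA after 16 hr, decreased signal indicating inhibition.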
RORgamma inh: inhibitors of mouse ROR gamma transcriptional activity | Drosophila S2 Gal4-RORgamma UAS-luciferase reporter, 20 h | Potency, µM (series often up to 53.6 µM), without a hit: at the top dose activity change, negative = inhibition, actives largely listed as inhibitors | AID 2551 | P51450 | hit rate 5.4% among 310,000; also: potency is read from the fitted curve at half-maximal effect; nearly all actives have a fitted effect of over 60% in size
Target sequence (P51450 whole entry, looked up, the tested form may be a part): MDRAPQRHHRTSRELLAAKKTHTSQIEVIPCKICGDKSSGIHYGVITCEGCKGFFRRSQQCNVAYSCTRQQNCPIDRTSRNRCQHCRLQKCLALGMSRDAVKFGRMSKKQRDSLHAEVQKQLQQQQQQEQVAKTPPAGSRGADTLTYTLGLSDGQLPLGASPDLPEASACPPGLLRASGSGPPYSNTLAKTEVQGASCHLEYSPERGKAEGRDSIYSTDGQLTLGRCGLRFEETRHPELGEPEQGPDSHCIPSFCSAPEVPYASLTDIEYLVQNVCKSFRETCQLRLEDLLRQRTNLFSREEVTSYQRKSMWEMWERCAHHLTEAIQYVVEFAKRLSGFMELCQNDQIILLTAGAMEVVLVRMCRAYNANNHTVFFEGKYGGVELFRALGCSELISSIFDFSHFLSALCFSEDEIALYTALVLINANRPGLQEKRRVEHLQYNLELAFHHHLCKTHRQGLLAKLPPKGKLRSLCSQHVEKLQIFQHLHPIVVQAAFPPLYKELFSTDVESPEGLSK
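ROR gamma transcriptional activity was tracked as Gal4-UAS luciferase output in stably transfected Drosophila Schneider cells, with compound added 1 hr before 700 uM copper sulfate induction and a 20 hr ambient-temperature incubation.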
TDP1 cell CPT: growth inhibition of DT40 Tdp1-/-;hTDP1 cells with camptothecin (screen for TDP1 inhibitors); chicken DT40 Tdp1-/-;hTDP1 cells + 20 nM CPT, ATP luminescence, 48 h; Potency, µM (series often up to 46.2 µM), for the others: top-dose activity change, negative = growth inhibition, most hits filed as inhibitors; hit rate 12% among 420,000; also: potency is read from the fitted curve at half-maximal effect; nearly all actives have a fitted effect of over 55% in size
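Cell growth measured by CellTiter-Glo luminescence after a minimum 48 h, 37 C compound exposure with 20 nM CPT in Tdp1-knockout DT40 cells stably expressing hTDP1, seeded 400/well; qHTS titration format.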
TDP1 cell noCPT: qHTS for Inhibitors of human tyrosyl-DNA phosphodiesterase 1 (TDP1): qHTS in cells in absence of CPT; Potency, µM (titrated, usually from 46.2 µM), without a hit: at the top dose activity change, negative = growth inhibition, actives largely listed as inhibitors; DT40 Tdp1-/- hTDP1 cells, no CPT, ATP luminescence, 48 h; hit rate 15% among 420,000; AID 686978, 2013; also: potency is read from the fitted curve at half-maximal effect; nearly all actives have a fitted effect of over 55% in size
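Chicken DT40 Tdp1-/- cells complemented with human TDP1, screened without camptothecin (DMSO vehicle only), 400 cells/well. Compounds pin-transferred, cells incubated at 37 °C for at least 48 hr. Growth read as ATP-dependent luminescence (CellTiter-Glo, 30 min at RT).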
The depositor's hits bear a star; ? = inconclusive; . = not tested or not shown; [ ] = another dose, or the depositor's remark. The list is not random: actives were taken first. Their share in the collection is about 21%. Unless noted, calls follow the shape of the dose curve; as a rule, active = well fitted curve in the direction sought with a large enough effect; inconclusive = small, poorly fitted or top-dose-only effect, or another doubt; inactive = no such curve, though single readings can be large; an effect the other way counts as inactive or inconclusive. % is scaled to controls: 0 for no effect and ±100 for the full control effect.

SMILES	Gal4-VP16 FLuc	ELG1 DNA repair	IL-1B inflam inh	RORgamma inh	TDP1 cell CPT	TDP1 cell noCPT
CC1=C(C(=O)N(C)C)CC(CC(=O)NCC2CCCCC2)C(=O)N1Cc1ccc(F)cc1 (stereo not given)	.	.	-27	.	?	?
COc1ccc(C(O)c2nc(-c3ccccc3)cs2)cc1 (stereo not given)	.	.	7	.	13µM*	10µM*
Cc1ccccc1OCCCn1c(CCNC(=O)C2CCCCC2)nc2ccccc21	.	.	.	.	13µM*	16µM*
O=c1[nH]c(SCc2ccc(Cl)cc2)nc2c1CCC2	0%	?	52	42%	-17%	?
CNC(C)C(=O)NC(C(=O)NC(C)C(=O)NNc1ccccc1)C(C)C (stereo not given)	.	.	20	.	20%	-23%
C=CCNC(=S)Nc1cccc2ccccc12	-10%	0%	-5	24%	-10%	-25%
O=C(Cc1ccccc1)N(c1ccccc1)c1ccccc1	.	.	-3	.	?	?
OC(Cc1ccnc2ccccc12)C(Cl)(Cl)Cl (stereo not given)	.	.	8	.	?	10µM*
CC12CC3CC(C)(C1)CC(C(=O)N1CCCC1)(C3)C2	-3%	-5%	7	-18%	-26%	?
O=C(CCC(=O)Nc1ccccc1)N/N=C/c1ccc2c(c1)OCO2	2%	?	8	15%	-18%	9%
Cc1cccc(NS(=O)(=O)c2cccc(C(=O)N3CCN(C/C=C/c4ccccc4)CC3)c2)c1	.	?	-54*	.	?	?
COc1cccc(-c2nn(-c3ccc(C)cc3)cc2C(=O)NCC(c2cccs2)N2CCOCC2)c1 (stereo not given)	.	?	-19	.	?	?
CN(C)c1nc(N)nc(-c2nc3ccccc3s2)n1	-4%	?	-9	?	4%	-2%
COc1cc(/C=N/Nc2ccc(F)cc2F)cc(OC)c1OC	30%	-27%	-19	?	?	?
Cc1ccc(Cc2c(-c3ccccc3)nc3cc(C)ccn23)cc1	.	.	20	.	16µM*	18µM*
COc1ccc(-c2csc(NCCc3nc4cc(Cl)c(Cl)cc4n3CCCO)n2)cc1	.	.	-58*	.	?	18µM*
COc1cc(C(=O)O/N=C(\N)c2ccncc2)cc(OC)c1OC	-1%	9%	-14	-23%	?	?
Cc1cc(C)cc(NC(=O)CN(c2cccc(C)c2C)S(=O)(=O)c2ccccc2)c1	.	.	.	.	16µM*	21µM*
O=C(O)c1cc(N(Cc2ccccc2O)Cc2ccccc2O)ccc1O	-2%	.	.	-21%	.	.
COC(=O)c1cccc(Nc2nc(-c3ccncc3)nc3ccccc23)c1	4%	?	17	?	?	?
CCCc1ccc(OCc2ccc(C(=O)N3CCN(c4ccccn4)CC3)o2)c(OC)c1	.	16µM*	-10	-25%[0.365 µM]	?	21µM*
CCc1ccc2c(c1)c(N=NC1=NC(=O)CS1)c(O)n2CC	?	-5%	-6	11µM*	?	?
Cc1cc(O)cc(O)c1C(=O)OC1(C)C(=O)C=C2C=C(/C=C/C(=O)O)OC=C2C1=O (stereo not given)	-10%	.	.	-5%	.	.
C/C(=C(/CCOC(=O)C(C)C)SS/C(CCOC(=O)C(C)C)=C(\C)N(C=O)Cc1cnc(C)nc1N)N(C=O)Cc1cnc(C)nc1N	-3%	.	.	10%	.	.
COc1cc(/C=C/c2noc(-c3ccccc3O)n2)cc(OC)c1OC	-12%	?	14	1%	2%	?
SMILES	Gal4-VP16 FLuc	ELG1 DNA repair	IL-1B inflam inh	RORgamma inh	TDP1 cell CPT	TDP1 cell noCPT
C=CCn1c(SCc2ccc(C#N)cc2)nnc1-c1ccccc1	1%	9%	13	7%	-19%	-3%
Cc1cc(C)nc(/N=c2/ssnc2Cl)c1	?	?	-101*	20µM*	7.3µM*	9.2µM*
Cn1c(=O)c(-c2ccc(F)cc2)nc2cnc(N3CCOCC3)nc21	-8%	.	.	5%	0%	4%
Cc1ccc(N(CC(=O)NC2CCCCC2)C(=O)CCC(=O)Nc2nccs2)cc1	-5%	-5%	-6	-3%	3%	-23%
CN(Cc1ccccn1)Cc1cn(Cc2ccccc2)nc1-c1ccc2c(c1)OCO2	-18%	?	?	-33%	-27%	23µM*
O=C(CCC(=O)OCC(=O)c1ccc(C(F)(F)F)cc1)OCC(=O)c1ccc(C(F)(F)F)cc1	-8%	6%	13	1%	9%	3%
CCCCC[C@H](O)/C=C/C=C\C/C=C\CCCCC(=O)O	-4%	.	.	-14%	.	.
O=C(NCC(=O)N1CCCC1)c1ccccc1F	?	?	-8	23%	7%	11%
Cc1ccc(CCNC(=O)CCn2nc(-c3ccc(Cl)cc3)ccc2=O)cc1	.	.	.	.	?	23µM*
